Reference: PubChem BioAssay AID485313 (National Center for Advancing Translational Sciences (NCATS), 2010)
Screen size: about 320,000 compounds; about 7,600 (2.4%) were called active. Entries that show only a call come without a potency. About 3% were inconclusive and are not listed. Calls come from the whole dose curve; as a rule, active = well fitted activation curve with a large enough effect; inconclusive = small, poorly fitted or top-dose-only effect; inactive = no such curve, though single readings can be large or run the other way. For the sample, actives were picked, then their nearest neighbours and some compounds at random.

Assay: qHTS Assay for NPC1 Promoter Activators; note: nearly all actives have a fitted effect of over 60% in size;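 for activation: reporter is driven by a mutant NPC1 promoter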
Details: Huh7 NPC1 promoter luciferase reporter, 24 h; series mostly up to 9.22 µM
Method in brief: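 Huh7 cells stably carrying NPC1 promoter–luciferase, plated in Opti-MEM with 10% FBS for 2 h, were exposed to compound in DMSO for 24 h at 37 °C; luciferase reagent was added for 10 min and luminescence read.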
Potency is the fitted concentration of half-maximal effect.

Row | Structure (SMILES) | Potency
1 | CC(C)N(C(=O)CSc1nnc(NC2CC2)s1)c1ccccc1 | inactive
2 | CCOC(=O)C1=C(COC(=O)[C@H](C)NS(=O)(=O)c2ccccc2F)NC(=O)NC1C (some centres undefined) | inactive
3 | CCN1/C(=C/c2ccc3ccc(C)cc3[n+]2CC)Sc2ccccc21 | inactive
4 | NC(=O)c1ccsc1NC(=O)COC(=O)COc1ccc(C=O)cc1 | inactive
5 | Cc1ccc2cc(/C=N/NC(=O)[C@@H]3CCCN3)c(Cl)nc2c1 | inactive
6 | Cc1c(/C=N\NC(=O)c2cc3ccccc3o2)c2ccccc2n1C | inactive
7 | CSCC[C@H](NC(=O)OC(C)(C)C)C(=O)N/N=C/c1cc2ccc(C)cc2nc1Cl | inactive
8 | CCOC(=O)[C@@H]1[C@H]2COc3ccc(Br)cc3[C@H]2N2C(=O)N(c3ccc(Cl)cc3)C(=O)[C@@]12C | inactive
9 | CC1CCCN(c2ccc(C(=O)NCCc3ccccc3)cn2)C1 (centres undefined) | 3160 nM (active)
10 | O=C(Nc1ccc(NC(=O)c2cccs2)cn1)c1ccco1 | 316 nM (active)
11 | O=C(CSc1nnc(-c2ccco2)n1-c1ccccc1)NCCc1ccccc1 | inactive
12 | Cc1sc(NC(=O)c2ccc3ncsc3c2)c(C(N)=O)c1C | 1580 nM (active)
13 | O=C(COC(=O)c1ccc(N2CCCC2=O)cc1)c1ccc(OC(F)F)cc1 | inactive
14 | CCC(=O)c1ccc(OCC(=O)Nc2ccc(N3CCCCC3)cc2)cc1 | inactive
15 | Cc1nn2cc(-c3ccc(Cl)cc3)cnc2c1Br | 2240 nM (active)
16 | Nc1c(C(=O)Nc2ccc3c(c2)OCCO3)nnn1Cc1ccccc1 | 3160 nM (active)
17 | Cc1ccccc1NC(=S)NNC(=O)c1cccc(Br)c1 | inactive
18 | O=C(COc1ccccc1O)NC1CCCC1 | inactive
19 | CCN(C(=O)COC(=O)c1c(C)nn(-c2ccccc2)c1Cl)c1c(N)n(Cc2ccccc2)c(=O)[nH]c1=O | inactive
20 | O=C(N/N=C/c1cccc(OCc2ccccc2)c1)c1ccc(Br)o1 | inactive
21 | O=C(CNC(=O)c1ccccc1Br)NNC(=O)c1cccs1 | inactive
22 | CN(CC(=O)NCCc1ccc(F)cc1)CC(=O)Nc1ccc(F)c(F)c1F | inactive
23 | Cn1c(=NC(=O)c2ccco2)sc2cccc(F)c21 | 2510 nM (active)
24 | CC[C@@H]1Cc2cc(O)ccc2C2=C1c1ccc(O)cc1C[C@H]2CC | inactive
25 | COc1ccc(-c2cc3ncccc3cn2)cc1 | 2240 nM (active)
26 | COc1ccc(/C=N/Nc2nc3ccccc3o2)cc1OC | 2000 nM (active)

Row | Structure (SMILES) | Potency
27 | O=C(COC(=O)CNC(=O)C1CCCCC1)NCc1ccccc1 | inactive
28 | O=C(NC1CCCC1)c1cc(-c2ccccc2)on1 | 1260 nM (active)
29 | Cc1cccc(OCCC(=O)OCc2csc(CC(=O)Nc3ccccc3C)n2)c1 | inactive
30 | O=C(O)c1[nH]c2ccccc2c1C(c1cccc(O)c1)c1c(C(=O)O)[nH]c2ccccc12 | inactive
31 | O=C(COC(=O)c1ccc2c(c1)OCCO2)NCc1ccccc1 | inactive
32 | Cc1ccc(OCC(=O)N2CCN(S(=O)(=O)c3ccc(Cl)s3)CC2)cc1C | inactive
33 | Cc1ccc(CN2CC(C(=O)N3CCN(S(=O)(=O)c4ccccc4)CC3)CC2=O)cc1 (centres undefined) | inactive
34 | COC(=O)CNS(=O)(=O)c1ccc(OC)cc1 | inactive
35 | Cc1cccc(Nc2nnc(SCC(=O)c3c(N)n(C4CC4)c(=O)[nH]c3=O)s2)c1C | inactive
36 | Cc1ccc(S(=O)(=O)N2CCOCC2)cc1NC(=O)COC(=O)c1cnccn1 | inactive
37 | Cn1c(N)c(C(=O)COC(=O)COc2ccc(Cl)cc2)c(=O)n(C)c1=O | inactive
38 | Cc1noc(C)c1C(=O)NCC1COc2ccccc2O1 (centres undefined) | inactive
39 | Cc1cccc(C)c1NC(=O)CNC(=O)c1ccc2c(c1)OCCO2 | inactive
40 | CC(=O)c1sc(N/N=C\c2ccc(C)cc2)nc1C | 3550 nM (active)
41 | CCOC(=O)c1c(NC(=O)/C=C/c2ccco2)sc(C)c1C | inactive
42 | CC(=O)Nc1cccc(Nc2nc(-c3cccs3)nc3ccccc23)c1 | inactive
43 | Cc1ccnc(NC(=O)CNC(=O)c2ccccc2)c1 | inactive
44 | O=C(NCCC1=CCCCC1)c1ccc(-n2cncn2)cc1 | 3550 nM (active)
45 | O=C(CN1CCN(C2CCS(=O)(=O)C2)CC1)N1N=C(c2ccc(Cl)cc2)CC1c1ccco1 (centres undefined) | inactive
46 | Cc1ccc(-c2cn3cc([N+](=O)[O-])ccc3n2)cc1 | 501 nM (active)
47 | CCC(C)NC(=O)c1ccc(NC(=O)CC2SC(N3CCCCC3)=NC2=O)cc1 (centres undefined) | inactive
48 | O=C(Nc1cccc(-c2nc3ncccc3o2)c1)c1ccco1 | inactive
49 | Nc1nonc1C(=O)NCCc1ccccc1 | inactive
50 | O=C(Nc1ccncc1)c1c(F)cccc1F | inactive
51 | COc1ccc(S(=O)(=O)N2CCOCC2)cc1NC(=O)CSc1cc(C)ccc1C | inactive
52 | Cc1ccccc1-c1nnn(CC(=O)c2ccc(S(=O)(=O)N3CCCC3)cc2)n1 | inactive

Row | Structure (SMILES) | Potency
53 | Cc1ccc(C)c(NC(=S)NNC(=O)c2csc(C)c2)c1 | inactive
54 | COc1ccc(CCNC(=O)COC(=O)c2cc(=O)c3ccccc3o2)cc1 | inactive
55 | Cc1ccc(NC(=O)c2cccs2)cc1S(=O)(=O)N(C)C | inactive
56 | CCCn1c(NC(=O)C23CC4CC(CC(O)(C4)C2)C3)nc2ccccc21 | inactive
57 | Nn1c(SCC(=O)Nc2nccs2)nnc1-c1ccco1 | inactive
58 | COc1cc(C(=O)N2C(=O)c3cccc(N)c3C2=O)cc(OC)c1OC | inactive
59 | C=CCNC(=O)c1ccc2c3n(nc2c1)-c1ccc(C)cc1CO3 | 501 nM (active)
60 | O=C(Nc1cccc2cccnc12)c1cccc(Cl)c1 | inactive
61 | CN(CC(=O)Nc1ccc(Cl)c(C(F)(F)F)c1)C(=O)CCC(=O)c1ccccc1 | inactive
62 | CCc1ccc(OCC(=O)OC(C)C(=O)NC2CC2)cc1 (centres undefined) | inactive
63 | O=C(Nc1cc2ccccc2oc1=O)C1CCCCC1 | 447 nM (active)
64 | COc1ccc(CNC(=O)COC(=O)c2ccc(C)c(S(=O)(=O)N3CCOCC3)c2)cc1OC | inactive
65 | Cc1ccnc(Nc2nc3ccccc3s2)n1 | 3550 nM (active)
66 | O=C(COc1cccc(-n2cnnn2)c1)NCCC1=CCCCC1 | inactive
67 | Nc1ccc(N=Nc2ccccc2Cl)c(N)n1 | 3160 nM (active)
68 | O=C1COc2ccc(C(=O)CSc3ccc(Br)cc3)cc2N1 | inactive
69 | COc1cc(F)c(C2=CC(=O)CC(C)(C)C2)cc1F | inactive
70 | COc1ccc(CC(=O)c2ccc(O)cc2O)cc1OC | inactive
71 | Cc1cccc(C)c1OCCN1CCOCC1 | inactive
72 | COc1ccc(/C=N/Nc2ccccc2C(=O)O)cc1 | 89.1 nM (active)
73 | O=C(Nc1ccc(NC(=O)c2ccccc2F)cc1)c1ccccc1F | inactive
74 | COc1cc2ccccc2cc1C(=O)Nc1ccccc1C | inactive
75 | COc1ccc(C2/C(=C(/O)c3ccccc3)C(=O)C(=O)N2C)c(OC)c1 (centres undefined) | inactive
76 | Cc1cc(CN(C)C(=O)c2cc(COc3ccc(C)c(C)c3)on2)n[nH]1 | 2510 nM (active)
77 | CC(=O)Nc1cccc(-c2cnc3ccccc3n2)c1 | 2820 nM (active)
78 | CC1CCN(C(=O)CCNC(=O)c2ccccc2)CC1 | inactive

Row | Structure (SMILES) | Potency
79 | O=C(C1CC(=O)N(C2CCCC2)C1)N1CCN(c2cccc(C(F)(F)F)c2)CC1 (centres undefined) | inactive
80 | Cc1ccc(S(=O)(=O)N(CC(=O)Nc2cccc([N+](=O)[O-])c2)Cc2ccc(Cl)cc2)cc1 | inactive
81 | Cc1ccc(S(=O)(=O)N2CC(O)C[C@H]2C(=O)OCC(=O)Nc2ccc(N3CCOCC3)cc2)cc1C (some centres undefined) | inactive
82 | COc1ccc(NC(=O)CC2SC(N3CCCCC3)=NC2=O)cc1OC (centres undefined) | inactive
83 | CC(=O)NC12CC3CC(C1)CC(C(=O)N1CCN(S(=O)(=O)c4cccs4)CC1)(C3)C2 | inactive
84 | c1ccc(-c2cc(-c3ccccc3)[nH]n2)cc1 | inactive
85 | CC1CN(C(=S)SCC(=O)c2ccccc2)CC(C)O1 (centres undefined) | inactive
86 | Cc1cccc(NS(=O)(=O)c2cccc(C(=O)NNC(=O)c3ccccc3O)c2)c1 | inactive
87 | CCNc1nc(NCC)nc(N/N=C/c2ccc(O)c(OC)c2)n1 | inactive
88 | N#Cc1c(NC(=O)C2CC(Cl)=CCC2C(=O)O)sc2c1CCCCC2 (centres undefined) | inactive
89 | Cc1sc2ncnc(SCC(=O)Nc3ccc(CN4CCCC4)cc3)c2c1C | inactive
90 | CCCCCN1CC(O)=C(c2nc(-c3ccc(Cl)cc3)cs2)C1=N | inactive
91 | Cc1ccnc(NC(=O)c2ccc(NC(=O)c3ccco3)cc2)c1 | 3980 nM (active)
92 | CC(C)(C)C(=O)CSc1ccc(S(=O)(=O)N2CCCC2)cn1 | inactive
93 | O=C(Nc1nnc(SCc2ccc(Cl)cc2Cl)s1)C1COc2ccccc2O1 (centres undefined) | inactive
94 | CC(=O)c1ccc(OC(=O)N2CCOCC2)cc1 | inactive
95 | CCOC(=O)c1sc(NC(=O)c2sc(C)nc2C)nc1C | inactive
96 | N#CC1(NC(=O)COC(=O)CSc2ccc(F)cc2)CCCCC1 | inactive
97 | COc1cc2ccccc2cc1C(=O)Nc1ccncc1 | inactive
98 | COc1ccccc1C(=O)NC(CCSC)C(=O)N1CCN(C(C)=O)CC1 (centres undefined) | inactive
99 | Nc1ncc(CN2CCCC(C(=O)Nc3ccc(-c4ccco4)cc3)C2)cn1 (centres undefined) | inactive
100 | COc1ccc(Nc2ncc(F)c(N3CCOCC3)n2)cc1 | 1260 nM (active)
101 | CCOC(=O)c1cc(C(C)C)sc1NC(=O)COC(=O)c1nccnc1N | inactive
102 | CCN(CC(=O)Nc1ccc(OC)cc1)C(=O)c1ccc(Cl)c(S(=O)(=O)N2CCCC2)c1 | inactive
103 | O=C(CN(C(=O)c1csnn1)c1ccc(Br)cc1)NC1CCCC1 | inactive
104 | O=C1c2ccccc2C(=O)N1Cc1cc(-c2ccccc2Cl)no1 | inactive
